This is an account of results in PubChem BioAssay AID624330 (Southern Research Specialized Biocontainment Screening …, 2012).

Out of some 340,000 compounds screened, about 2,100 (0.62%) were called active. Not all results are given here. Potency and affinity values are given separately. A number with no mark means an inactive call.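 Rule for the calls: active = first-screen hits whose inhibition reached a set limit at any dose in the follow-up dose series; inconclusive = inhibition above the set first-screen limit but never retested; inactive = the rest.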

Sequence of Rac GTPase-activating protein 1 (Homo sapiens) (Q9H0H5 whole entry, looked up): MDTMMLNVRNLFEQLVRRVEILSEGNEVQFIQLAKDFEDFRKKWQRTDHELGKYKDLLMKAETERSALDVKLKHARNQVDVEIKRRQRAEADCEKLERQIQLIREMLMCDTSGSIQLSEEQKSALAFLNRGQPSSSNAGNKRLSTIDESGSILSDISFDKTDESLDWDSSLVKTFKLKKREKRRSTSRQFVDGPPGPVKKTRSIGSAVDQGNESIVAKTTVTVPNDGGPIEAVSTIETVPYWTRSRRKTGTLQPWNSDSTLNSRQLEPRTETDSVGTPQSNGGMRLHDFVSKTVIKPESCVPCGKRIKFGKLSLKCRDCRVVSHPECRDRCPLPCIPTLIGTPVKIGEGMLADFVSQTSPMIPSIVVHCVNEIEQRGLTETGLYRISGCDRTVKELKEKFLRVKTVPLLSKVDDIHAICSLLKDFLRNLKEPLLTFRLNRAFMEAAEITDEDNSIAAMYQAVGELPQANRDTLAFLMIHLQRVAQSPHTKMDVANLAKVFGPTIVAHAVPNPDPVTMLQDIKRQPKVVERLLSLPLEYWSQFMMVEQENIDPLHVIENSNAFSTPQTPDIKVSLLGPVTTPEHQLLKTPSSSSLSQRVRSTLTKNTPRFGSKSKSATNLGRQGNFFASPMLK

This test addresses Rac GTPase-activating protein 1 (Homo sapiens) (UniProt Q9H0H5). The test can be described thus: MgcRacGAP GTPase-activating activity inhibitors, confirmation, biochemical, ADP Hunter fluorescence, primary and confirmatory (AID 624330).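 Note: fluorescence reports GDP produced by GAP-driven GTP hydrolysis.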 The settings on record: MgcRacGAP-stimulated Rac1 GTP hydrolysis, at 30 µM, stronger effect = higher value, GST-tagged Rac1 F28L mutant substrate.
In the case of `O=C(CNC(=O)c1ccccc1Br)N/N=C/c1ccccc1O`, the inhibition (usually the drop in the measured response relative to a control, in per cent) is 5.07%.
Consider `CC(=O)Nc1ccc(/C=N\NC(=O)CNS(=O)(=O)c2ccc([N+](=O)[O-])cc2)cc1`, for which the inhibition was 9.49%.
Regarding `O=C(N/N=C/c1ccc(Br)cc1)c1cc[n+](Cc2ccccc2)cc1`, the inhibition is 4.25%.
For `O=C(CNS(=O)(=O)c1ccc([N+](=O)[O-])cc1)N/N=C\c1ccc(O)cc1` the value was 20.8%; for `CC(=O)Nc1ccc(/C=N/NC(=O)CNS(=O)(=O)c2ccccc2)cc1`, 9.41%.
In the case of `O=C(CNS(=O)(=O)c1ccccc1)N/N=C\c1ccc(Cl)cc1`, the inhibition was 7.25%.
Consider `O=C(N/N=C/c1ccc(OCc2ccccc2)cc1)c1cc[n+](Cc2ccccc2)cc1`, for which the inhibition is 13.8%.
The same measure for `O=C(CNC(=O)c1ccccc1Br)N/N=C/c1cccnc1`: 7.98%; for `COc1cc(C2N(c3cc(C)on3)C(=O)C3CCCN32)cc(OC)c1OC` (stereo unspecified): 4.47%.
Consider `CCOC(=O)C(=O)/C(=C\N(C)C)c1onc(-c2c(F)cccc2Cl)c1C(=O)OC`, for which the inhibition was 4.69%.
For `CSc1nc(C)cc(OCC#N)n1` the value was 5.78%; for `Cc1cccc(NC(=S)N2CCN(S(=O)(=O)c3ccc(F)cc3)CC2)c1`, 8.03%; for `CCCCCCN1C[C@@H](n2cc(COC(=O)c3ccccc3)nn2)[C@H](O)C[C@@H]1c1ccc(Cl)cc1`, 8.49%.
For `Nc1ccc(-c2cn3cccnc3n2)cc1`, the inhibition is -4.77%.
For the compound `COc1cccc(N2CCN(C(=O)CCc3nnc4ccc(N5CCCC5)nn34)CC2)c1`, the inhibition is 18%.
As for `O=C(COc1ccc(Cl)cc1)Nc1cc(S(=O)(=O)N2CCCCC2)ccc1N1CCCCC1`, the inhibition was -10.3%.
Regarding `C=CCNC(=O)c1snnc1-c1ccccc1`, the inhibition is 5.75%.
With `O=C(C[n+]1ccccc1)N/N=C/c1ccc(Br)cc1`, the inhibition was -2.09%.
With `O=C(Cn1cnc([N+](=O)[O-])n1)N/N=C/c1ccccc1O`, the inhibition is 4.85%.
As for `COc1ccc(/C=N/NC(=O)Cc2cccs2)cc1`, the inhibition is 3.05%.
Turning to `O=C(Cn1cnc([N+](=O)[O-])n1)N/N=C/c1cc(Cl)ccc1O`, the inhibition is 11.2%.
For `O=C(C[n+]1ccccc1)N/N=C/c1ccc(C(=O)O)cc1`, the inhibition is 2.14%.
For `CCN(CC)c1ccc(/C=N/NC(=O)Cc2cccs2)cc1` the value was 18.5%.
On to `CCOc1ccc(NC(=O)COc2cccc3cccnc23)cc1S(=O)(=O)N1CCCC1`, for which the inhibition was 5.24%.
Regarding `CC(C)c1[nH]nc2c1C(c1cccs1)C(C#N)=C(N)O2` (stereo unspecified), the inhibition is 8.28%.
The same measure for `CC(C)(C)S(=O)(=O)c1cnc2c(S(=O)(=O)c3ccccc3)cnn2c1N`: -3.04%; for `N#CCC(=O)Nc1ccc(C(=O)OCC(=O)N=c2sccn2Cc2ccccc2Cl)cc1`: 5.66%; for `CCOC(=O)c1c[nH]c(=O)c(Br)c1O`: 4.86%.
With `COc1ccc(NS(=O)(=O)c2cc(NC(=O)c3ccco3)ccc2N2CCCC2)cc1`, the inhibition is -4.14%.
For the compound `COc1ccc(C(=O)OCC(=O)Nc2ncc([N+](=O)[O-])s2)cc1OC`, the inhibition is 21.6%.
Regarding `O=C(COC(=O)COc1ccccc1)Nc1ncc([N+](=O)[O-])s1`, the inhibition is 11.1%.
With `C/C(=N\OC(=O)Nc1ccc(Cl)cc1)c1ccc(F)c(F)c1`, the inhibition was 6.77%.
Consider `CCOC(=O)N1CCN(C(=O)Cc2cccs2)CC1`, for which the inhibition is 9.5%.
`COc1ccc(CN2C(=O)C(CC(=O)NCCCN(C)C)CC(C(=O)N(C)C)=C2C)cc1` (stereo unspecified): the inhibition is 12.7%.
With `CN(CCc1ccccn1)c1ncnc2[nH]ncc12`, the inhibition was 6.58%.
On to `Cc1sc2ncnc(N(C)Cc3cccs3)c2c1C`, for which the inhibition was 10.9%.
The same measure for `COc1ccc(CNC(=O)CCCn2nc([N+](=O)[O-])cc2C)cc1`: 9%.
For `O=C1c2ccccc2C(=O)N1c1nc(-c2cccs2)cs1` the value was 13.9%; for `O=C1CCCCCCCN1Cc1ccccc1`, 1.03%.
For `O=C1CCCCCN1Cc1ccccc1`, the inhibition is 3.56%.
As for `COc1ccc(NC(=O)Nc2ccon2)cc1OC`, the inhibition is 7.89%.
Turning to `COc1ccc(CN2CCN(Cc3ccco3)CC2)cc1`, the inhibition is 29.8%.
As for `CCc1ccc(S(=O)(=O)N2CCN(Cc3ccco3)CC2)cc1`, the inhibition is 6.82%.
With `COc1cc(OC)c(OC)cc1CN1CCN(Cc2ccco2)CC1`, the inhibition was 20.1%.
For the compound `FC(F)(F)c1ccc(CN2CCN(Cc3ccco3)CC2)cc1`, the inhibition was 15.3%.
For the compound `CCCc1ccc(S(=O)(=O)N2CCN(Cc3ccco3)CC2)cc1`, the inhibition was 8.89%.
For `Cc1cccc(CN2CCSCC2)c1`, the inhibition is 23.8%.
In the case of `Cc1ccc(S(=O)(=O)N2CCN(Cc3ccco3)CC2)c(C)c1`, the inhibition was 3.78%.
For `COc1ccc(CN2CCN(C(=O)c3ccco3)CC2)cc1OC` the value was 11.2%; for `CCc1sc(C(=O)NCCCN2CCCC2=O)cc1Br`, -10%.
For `Cc1ccc(C)c(S(=O)(=O)N2CCN(C(=O)CSc3ccccc3)CC2)c1` the value was 8.52%.
For `CC(Sc1nnc(-c2ccncc2)n1C)C(=O)NCC1CCCO1` (stereo unspecified) the value was 1.73%.
Regarding `CN(C)CCOC(=O)CC12CC3CC(C1)CC(CC(=O)OCCN(C)C)(C3)C2`, the inhibition is 5.06%.
For the compound `COc1cccc(CNC(=O)c2ccc(S(=O)(=O)N3CCCCC3)cc2)c1`, the inhibition was 9.59%.
On to `Cc1ccc(S(=O)(=O)Nc2cc(=O)[nH]c(SCC(=O)Nc3ccccc3C(F)(F)F)n2)cc1`, for which the inhibition was 5.86%.
For the compound `CCOC(=O)CC(NC(=O)CCc1c(C)nc2nc(C)nn2c1C)c1ccc(OC(C)C)cc1` (stereo unspecified), the inhibition was 8.74%.
Regarding `CCOc1ccc(C(=O)O)cc1OC`, the inhibition was 5.02%.
For `CCCOc1ccc(N)cc1N` the value was 18.7%.
With `CCN(CC)Cc1cc(C(C)=O)ccc1OCC(C)C`, the inhibition was -0.12%.
For `CCOc1ccc(C(N)=O)cc1OC`, the inhibition is -0.9%.
As for `COc1ccc2[nH]c3c(c2c1)CCN1C(=O)C(CC(=O)NCCC2=CCCCC2)C[C@H](C(=O)N2CCCCC2)[C@@]31CCc1ccccc1` (stereo partly specified), the inhibition was 3.14%.
As to `CCc1nc(N)c(C#N)c(-c2ccc(F)cc2)c1C`, the inhibition is 16%.
The same measure for `O=C(Nc1ccc(C(F)(F)F)cc1)C1CC(=O)N(c2ccc3c(c2)OCCO3)C1` (stereo unspecified): 11.2%; for `[O-]/C(=C(\C(=S)Nc1cccc2ccccc12)[n+]1ccccc1)c1ccc(OC(F)F)cc1`: 8.46%.
In the case of `O=C(COC(=O)c1ccccc1O)Nc1ccc(OC(F)F)cc1`, the inhibition is 6.22%.
With `Cc1ccc(S(=O)(=O)C2CCCCC2=O)cc1` (stereo unspecified), the inhibition is 12.8%.
Regarding `Nc1ccc(CCC(=O)N2CCCC2)cc1`, the inhibition was 3.67%.
In the case of `O=C(CNC(=O)c1cccc(F)c1)N/N=C/c1cccc([N+](=O)[O-])c1`, the inhibition is 4.45%.
On to `Cc1ccc(S(=O)(=O)N/N=C/c2ccc(O)c(O)c2)cc1[N+](=O)[O-]`, for which the inhibition was 30.2%.
As to `COc1cc(/C=N/NS(=O)(=O)c2ccc(C)c([N+](=O)[O-])c2)cc([N+](=O)[O-])c1O`, the inhibition was 22.1%.
Turning to `Cc1c(Cl)c([N+](=O)[O-])nn1Cc1ccc(C(=O)N/N=C\c2cccc(Br)c2)o1`, the inhibition was 6.83%.
For the compound `CCN(CC)c1ccc(/C=N/NS(=O)(=O)c2cccc([N+](=O)[O-])c2)cc1`, the inhibition was 23.2%.
The same measure for `Cc1c(Cl)c([N+](=O)[O-])nn1Cc1ccc(C(=O)N/N=C\c2ccccn2)o1`: 3.44%; for `COc1cc(/C=N/NC(=O)c2cccc([N+](=O)[O-])c2)cc(OC)c1O`: 6.29%; for `O=[N+]([O-])c1cccc(/C=N/NS(=O)(=O)c2ccccc2)c1`: 3.56%.
Regarding `O=C(C1CCN(S(=O)(=O)N2CCCCC2)CC1)N1CCCCC1`, the inhibition is 6.28%.
The same measure for `CC1=C(C(=O)N2CCCC(CCC(=O)NCc3ccc(F)c(F)c3)C2)OCCO1` (stereo unspecified): 6.22%.
The same measure for `COc1ccc(/C=N/NC(=O)c2cccc([N+](=O)[O-])c2)cc1OC`: 7.73%; for `COc1ccc(/C=N/NC(=O)c2cccc([N+](=O)[O-])c2)cc1O`: 8.06%; for `Cc1cccc(NC(=O)CSc2nnc(CNC(=O)c3cccs3)o2)c1C`: 8.9%.
On to `CC(C)NC(=O)CSCc1c(F)cccc1Cl`, for which the inhibition was 9.25%.
As to `Cc1ccn2c(NCc3ccc4c(c3)OCO4)c(-c3ccc(O)cc3)nc2c1`, the inhibition is 15.5%.
The same measure for `Oc1ccc(-c2nc3ncccn3c2Nc2ccc3c(c2)OCCO3)cc1`: 11.9%; for `Cc1ccc(-c2nc3ccccn3c2NCc2ccc3c(c2)OCO3)cc1`: 11.7%; for `Oc1ccc(-c2nc3ccccn3c2NCc2ccc3c(c2)OCO3)cc1`: 24.6%.
For `Cc1ccc(-c2nc3cnccn3c2Nc2ccc3c(c2)OCO3)cc1` the value was 24.2%; for `Cc1cccc(Nc2c(-c3ccc(N4CCOCC4)cc3)nc3ncccn23)c1`, 7.86%.
Regarding `S=C1NC[C@H](CC2CCCCC2)N1CC1CCCCC1`, the inhibition was 5.21%.
As for `COc1c(C)cc(C(=O)C2CCCN(Cc3cccc4nccnc34)C2)cc1C` (stereo unspecified), the inhibition is 5.94%.
`CCCNC(=O)Nc1nnc(C2CC2)s1`: the inhibition was 2.83%.
`Cc1ccc(C(=O)NCCc2ccccc2)cc1S(=O)(=O)N1CCOCC1`: the inhibition is 1.5%.
For `CCN(CC)CCCNC(=O)c1cc2c(-c3ccc(Cl)cc3)nn(C)c2s1`, the inhibition was 15.3%.
The same measure for `CCCN(CCC)CCNC(=O)c1cc2c(-c3ccc(Cl)cc3)nn(C)c2s1`: 31.8%; for `CCOc1ccc(-c2nnc(SCC(=O)O)n2Cc2ccccc2)cc1`: 8.65%.
Turning to `COc1ccc(C)cc1NC(=O)C(NCC1CCCO1)c1ccccc1` (stereo unspecified), the inhibition was 6.45%.
Take `COc1ccc(C)cc1NC(=O)CNC(c1ccccc1)c1ccccc1`: the inhibition was 1.89%.
